# Where “and” joins values, the source holds several entries; their conditions need not be identical. Equal values may be shown once. Calls of active or inactive are those of the source. Unless noted, no stated cut-off is given here; in the data, active means inhibition above about 80%; inactive means the rest.
# Experiments:
# [1] = HTB85 osteosarcoma cell growth inhibition, synergistic combos for chromothripsis tumors, BGB or cisplatin IC20 combos (AID 1671453); details: HTB85 osteosarcoma cells, drug combinations, stronger effect = higher value;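 further: cells exposed for 96 hours before readout; 0% = vehicle DMSO and 100% = high DMSO killing control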
# [2] = CRL2098 osteosarcoma cell growth inhibition, synergistic combos for chromothripsis tumors, BGB or cisplatin IC20 combos (AID 1671454); details: CRL2098 osteosarcoma cells, drug combinations, stronger effect = higher value;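 further: cells exposed for 96 h before readout; 0% = vehicle DMSO and 100% = killing by high DMSO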
# [3] = HD-MB03 medulloblastoma cell growth inhibition, synergistic combos for chromothripsis tumors, BGB or cisplatin IC20 combos (AID 1671455; in the data active means inhibition above about 83%;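 further: 0% = vehicle DMSO and 100% = high DMSO as cytotoxic control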); details: HD-MB03 medulloblastoma cells, stronger effect = higher value
# [4] = UWB1.289 ovarian carcinoma cell growth inhibition, synergistic combos for chromothripsis tumors, BGB or cisplatin combos (AID 1671456); details: UWB1.289 ovarian carcinoma cells, stronger effect = higher value;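 further: cells exposed to compound for four days; 0% = vehicle DMSO and 100% = killing by high DMSO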
# [5] = LFS_MB_2R medulloblastoma cell growth inhibition, synergistic combos for chromothripsis tumors, cisplatin combos (AID 1671457); details: LFS_MB_2R medulloblastoma cells, stronger effect = higher value;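 further: cells exposed to compound for four days before readout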
# [6] = MDA-MB-436 breast carcinoma cell growth inhibition, synergistic combos for chromothripsis tumors, BGB or cisplatin combos (AID 1671458; call rule not given here;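 further: cells exposed for 96 hours; 0% = vehicle DMSO and 100% = killing by high DMSO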); details: MDA-MB-436 breast carcinoma growth inhibition, drug combinations, stronger effect = higher value
# [7] = UWB1.289_BRCA1 ovarian cancer growth, cell-based, BGB or cisplatin combinations (AID 1671459); details: UWB1.289 BRCA1 ovarian carcinoma, drug combinations, stronger effect = higher value
# [8] = human astrocyte viability loss, single and combined drugs, cytotoxicity control for chromothriptic childhood tumor combination screen, cell-based, BGB or cisplatin IC20 combos (AID 1671460); details: Human astrocytes, drug combinations, stronger effect = higher value;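 further: cells exposed to compounds for 96 hours before viability readout; 0% = vehicle and 100% = killing control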
# [9] = growth inhibition of BT084 medulloblastoma cells, cell-based, ICGC_MB145, cisplatin and BGB IC40 combos (AID 1671461); details: drug combinations, stronger effect = higher value;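 further: cells exposed to drugs for 96 hours; 0% = vehicle DMSO and 100% = high DMSO full killing control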
# [10] = growth inhibition of RCMB18 medulloblastoma cells, cell-based, cisplatin and BGB IC40 combos (AID 1671462); details: stronger effect = higher value;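 further: cells exposed to compound for four days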
# [11] = growth inhibition of CRL1545 osteosarcoma cells, cell-based, cisplatin and BGB IC20 combos (AID 1671464); details: stronger effect = higher value;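 further: cells exposed to compound for 96 hours before readout; 0% = vehicle DMSO and 100% = high DMSO killing control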
# [12] = sensitizers of A549 cells to miR-34 induction, primary screen, imaging, A549 dox-inducible miR-34, nuclei and caspase counts (AID 1347080;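 active means compounds whose cell count with miR-34 switched on is under 0.7 times the count with it off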); details: A549 miR-34 inducible, Hoechst nuclei count, 48 h
# [13] = survival rescue of mitochondrial mutant cells in low glucose, primary screen, MELAS cybrids, Rieske KO mouse fibroblasts, CellTiter-Glo (AID 1508586;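 active means mean z-score across replicates of 1.96 or higher in either the MELAS or the Rieske mutant cell line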;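 further: z relative to plate mean and SD of compound and empty wells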)
# [14] = LFS_MB_P medulloblastoma growth inhibition, cell-based, chromothripsis tumors, cisplatin or BGB combos (AID 1671449); details: LFS_MB_P medulloblastoma cells;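 further: cells exposed for 96 hours; 0% = vehicle DMSO and 100% = killing by high DMSO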
# [15] = HDN33 neuroblastoma growth inhibition, cell-based, chromothripsis tumors, cisplatin or BGB combos (AID 1671450); details: HDN33 neuroblastoma cells, stronger effect = higher value;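 further: cells exposed to compound for four days; 0% = vehicle DMSO and 100% = cell killing by high DMSO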
# [16] = ICB984 medulloblastoma cell growth inhibition, synergistic combos for chromothripsis tumors, cisplatin or BGB combos (AID 1671451; call rule not given here;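 further: cells exposed for 96 hours before readout; 0% = vehicle DMSO and 100% = killing by high DMSO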); details: ICB984 medulloblastoma cells, drug combinations, stronger effect = higher value
# [17] = LFS_MB_1R medulloblastoma cell growth inhibition, synergistic combos for chromothripsis tumors, cisplatin or BGB combos (AID 1671452); details: LFS_MB_1R medulloblastoma cells, stronger effect = higher value;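 further: cells exposed for 96 hours before readout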
# [18] = measured here: with BGB IC20, at 0.5 µM
# [19] = measured here: with BGB IC20, at 5 µM
# [20] = measured here: with cisplatin IC20, at 0.5 µM
# [21] = measured here: with cisplatin IC20, at 5 µM
# [22] = measured here: combination with BGB at IC20, at 0.5 µM
# [23] = measured here: combination with cisplatin at IC20, at 0.5 µM
# [24] = measured here: combo with BGB at IC20, at 0.5 µM
# [25] = measured here: combo with cisplatin at IC20, at 0.5 µM
# [26] = measured here: inhibition with BGB combination, at 0.05 µM
# [27] = measured here: inhibition with cisplatin combination, at 0.05 µM
# [28] = measured here: combination with cisplatin, at 0.5 µM
# [29] = measured here: combination with cisplatin, at 5 µM
# [30] = measured here: BGB combination, at 0.5 µM
# [31] = measured here: BGB combination, at 5 µM
# [32] = measured here: cisplatin combination, at 0.5 µM
# [33] = measured here: cisplatin combination, at 5 µM
# [34] = BGB combination, concentration series, at 5 µM
# [35] = cisplatin combination, concentration series, at 5 µM
# [36] = measured here: combo with BGB IC20, at 0.5 µM
# [37] = measured here: combo with cisplatin IC20, at 0.5 µM
# [38] = cisplatin combination, at 0.5 µM
# [39] = measured here: BGB IC40 combination 0.05 uM, at 0.05 µM
# [40] = measured here: BGB IC40 combination, at 0.05 µM
# [41] = measured here: with BGB IC20 combination, at 0.5 µM
# [42] = measured here: with cisplatin IC20 combination, at 0.5 µM
# [43] = measured here: combination with BGB IC40, at 0.05 µM
smiles,measurement,setting,value
O=c1ccn(C2OC(CO)C(O)C2O)c(=O)[nH]1 (stereo not drawn),inhibition,[1]; at 0.5 µM,10.7% (inactive) and -20.8% (inactive)
same,inhibition,[1]; [18],10.2% and -46.4%
same,inhibition,[1]; [19],15% and -44.4%
same,inhibition,[1]; [20],7.75% and -5.03%
same,inhibition,[1]; [21],1.8% and -45.1%
same,inhibition,"[1]; single agent, at 5 µM",13% and -28.4%
same,inhibition,[2]; at 0.5 µM,9.28% (inactive) and -75.8% (inactive)
same,inhibition,[2]; [22],0.692% and -94%
same,inhibition,[2]; [23],13.9% and -68.3%
same,inhibition,[3]; at 0.5 µM,6.18% (inactive) and -13.5% (inactive)
same,inhibition,[3]; [24],2.23% and -12.6%
same,inhibition,[3]; [25],13.4% and -11.6%
same,inhibition,[4]; at 0.5 µM,16.3% (inactive) and -6.23% (inactive)
same,inhibition,[4]; [26],-2.12% and -33.8%
same,inhibition,[4]; [27],36.9% and -21.3%
same,inhibition,[5]; at 0.5 µM,6.19% (inactive) and -21.5% (inactive)
same,inhibition,[5]; [28],9.72% and -11.9%
same,inhibition,[5]; [29],14.1% and -81.5%
same,inhibition,[6]; at 0.5 µM,10.4% (inactive) and -39.6% (inactive)
same,inhibition,[6]; [30],7.3% and -43.2%
same,inhibition,[6]; [31],8.01% and -19.5%
same,inhibition,[6]; [32],12.2% and -58.5%
same,inhibition,[6]; [33],2.73% and -39.8%
same,inhibition,[7]; [34],8.48% and -29.5%
same,inhibition,[7]; at 0.5 µM,10.7% (inactive) and -14.6% (inactive)
same,inhibition,[7]; [35],-14.1% and -9.02%
same,inhibition,[8]; at 0.5 µM,8.08% (inactive) and -8.91% (inactive)
same,inhibition,[8]; [36],10.4% and -14.8%
same,inhibition,[8]; [37],12.5% and -5.12%
same,inhibition,[9]; at 0.5 µM,5.91% (inactive) and -28.7% (inactive)
same,inhibition,[9]; [38],-2.3% and -6.58%
same,inhibition,"[9]; cisplatin combination, at 5 µM",-4.68% and -1.56%
same,inhibition,[9]; [39],39.8% and -13.1%
same,inhibition,"[9]; single agent, at 5 µM",-4.18% and -25.9%
same,inhibition,[10]; at 0.5 µM,11% (inactive) and -17.5% (inactive)
same,inhibition,"[10]; cisplatin combo, at 5 µM",10.7% and -4.43%
same,inhibition,[10]; [40],15.8% and -34.3%
same,inhibition,[10]; [28],22.8% and -4.28%
same,inhibition,"[10]; single agent, at 5 µM",-1.69% and -19.5%
same,inhibition,[11]; at 0.5 µM,11.7% (inactive) and -2.83% (inactive)
same,inhibition,[11]; [41],-2.36% and -19.1%
same,inhibition,[11]; [42],17.5% and 3.15%
same,inhibition,"[11]; single agent, at 0.05 µM",32.6% and -48.2%
same,inhibition,"[11]; single agent, at 5 µM",-21.6% and -1.48%
Cc1cc(C)c(Nc2ccnc(Nc3ccc(C#N)cc3)n2)c(C)c1,fold change,"[12]; stronger effect = lower value, cell number ratio, induced over uninduced",0.923 (inactive)
same,fold change,[12]; measured here: relative caspase fold change +Dox/-Dox,0.624
same,cell count,"[12]; measured here: total cells with miR-34 induction, stronger effect = lower value",2390
same,cell count,[12]; measured here: total cells without miR-34 induction,2590
same,z-score,"[13]; MELAS cybrid survival, CellTiter-Glo 48 h, stronger effect = higher value",0.0317 (inactive)
same,z-score,"[13]; Rieske KO mouse fibroblast survival, CellTiter-Glo 72 h",0.105
same,inhibition,"[14]; at 0.5 µM, stronger effect = higher value",-1.98% (inactive)
same,inhibition,"[14]; measured here: combination with BGB IC20, at 0.005 µM",-30.5%
same,inhibition,"[14]; measured here: combination with BGB IC40, at 0.005 µM",-59.6%
same,inhibition,[14]; [43],-34.5%
same,inhibition,"[14]; measured here: combination with cisplatin, at 0.5 µM, stronger effect = higher value",-3.17%
same,inhibition,"[14]; measured here: combination with cisplatin, at 5 µM, stronger effect = higher value",-40.8%
same,inhibition,"[15]; BGB combo, at 5 µM",15.1%
same,inhibition,[15]; at 0.5 µM,0.3% (inactive)
same,inhibition,"[15]; cisplatin combo, at 5 µM",3.99%
same,inhibition,[15]; [41],-2.53%
same,inhibition,[15]; [42],7.83%
same,inhibition,"[15]; single agent, at 5 µM",42.2%
same,inhibition,"[16]; BGB IC20 combo, at 0.005 µM",-14.3%
same,inhibition,"[16]; BGB IC40 combo, at 0.005 µM",-27.4%
same,inhibition,"[16]; BGB IC40 combo, at 0.05 µM",-8.56%
same,inhibition,[16]; at 0.5 µM,-22.9% (inactive)
same,inhibition,"[16]; cisplatin combo, at 0.05 µM",-14.1%
same,inhibition,"[16]; cisplatin combo, at 0.5 µM",-41.4%
same,inhibition,"[16]; cisplatin combo, at 5 µM",-46.6%
same,inhibition,"[16]; measured here: 5 uM single agent, at 5 µM",-22%
same,inhibition,[17]; at 0.5 µM,-25.5% (inactive)
same,inhibition,[17]; [43],-43.1%
same,inhibition,[17]; [28],-56.3%
same,inhibition,[17]; [29],-12.2%
same,inhibition,[1]; at 0.5 µM,-1.97% (inactive)
same,inhibition,[1]; [18],4.79%
same,inhibition,[1]; [19],40.8%
same,inhibition,[1]; [20],-20.5%
same,inhibition,[1]; [21],9.74%
same,inhibition,"[1]; single agent, at 5 µM",50.9%
same,inhibition,[2]; at 0.5 µM,-8.33% (inactive)
same,inhibition,[2]; [22],-39%
same,inhibition,[2]; [23],10.4%
same,inhibition,[3]; at 0.5 µM,-17.9% (inactive)
same,inhibition,[3]; [24],-21.5%
same,inhibition,[3]; [25],-28.7%
same,inhibition,[4]; at 0.5 µM,-2.26% (inactive)
same,inhibition,[4]; [26],-10.8%
same,inhibition,[4]; [27],-7.91%
same,inhibition,[5]; at 0.5 µM,-18.5% (inactive)
same,inhibition,[5]; [28],-29.8%
same,inhibition,[5]; [29],-25.8%
same,inhibition,[6]; at 0.5 µM,-14.9% (inactive)
same,inhibition,[6]; [30],-9.41%
same,inhibition,[6]; [31],25.9%
same,inhibition,[6]; [32],-36.7%
same,inhibition,[6]; [33],45.4%
same,inhibition,[7]; [34],69.3%
same,inhibition,[7]; at 0.5 µM,-2.68% (inactive)
same,inhibition,[7]; [35],45%
same,inhibition,[8]; at 0.5 µM,11.9% (inactive)
same,inhibition,[8]; [36],11.7%
same,inhibition,[8]; [37],9.36%
same,inhibition,[9]; at 0.5 µM,8.57% (inactive)
same,inhibition,[9]; [38],-23.4%
same,inhibition,"[9]; cisplatin combination, at 5 µM",-181%
same,inhibition,[9]; [39],-32.7%
same,inhibition,"[9]; single agent, at 5 µM",2.56%
same,inhibition,[10]; at 0.5 µM,-10.9% (inactive)
same,inhibition,"[10]; cisplatin combo, at 5 µM",-30.4%
same,inhibition,[10]; [40],-21.8%
same,inhibition,[10]; [28],-16.3%
same,inhibition,"[10]; single agent, at 5 µM",17.4%
same,inhibition,[11]; at 0.5 µM,11.1% (inactive)
same,inhibition,[11]; [41],-10.9%
same,inhibition,[11]; [42],20.9%
same,inhibition,"[11]; single agent, at 0.05 µM",-17.9%
same,inhibition,"[11]; single agent, at 5 µM",56.2%
